Test systems include NCI-H23 lung; NCI-H226 lung; NCI-H322M lung; HOP-62 NSCLC; NCI-H460 lung; HOP-92 NSCLC; NCI-H522 lung; A549/ATCC NSCLC; 786-0 renal; COLO 205 colon; DU-145 prostate; K-562 leukemia; MALME-3M melanoma; MDA-MB-231 breast; RXF 393 renal; SF-268 CNS; SF-295 CNS; SF-539 CNS; UACC-257 melanoma; M14 melanoma.
Common to all, as to assay: NCI-60 one-dose screen, 48 h (100 = growth as untreated, 0 = no growth, -100 = all killed)
Conditions in all cases: 10 µM unless noted

The panel holds about 83,000 compounds, 20% with a hit somewhere; the sample as a whole holds those more often.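 Each cell line was grown in a 96-well plate and treated with one concentration of compound for 48 hours. Values below 10 were considered active.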 Values without a mark were called inactive. Activity calls are given as the source filed them.

Take `CC(=O)CC(=O)SC1=NCCS1`: the growth with NCI-H23 lung is 108%; in the assay on NCI-H226 lung, 112%; with NCI-H322M lung, 113%; in the assay with HOP-62 NSCLC it was 123%; in the assay with NCI-H460 lung, 106%; in the assay with HOP-92 NSCLC, 101%. For the same molecule, the growth is 95.8% in the assay with NCI-H522 lung; 87.6% in the assay on A549/ATCC NSCLC; 109% in the assay on 786-0 renal; 109% with COLO 205 colon; 121% in the assay with DU-145 prostate; 104% in the assay on K-562 leukemia. The growth in the assay with MALME-3M melanoma is 140%; in the assay with MDA-MB-231 breast, 112%; in the assay on RXF 393 renal it was 122%; in the assay with SF-268 CNS, 102%; in the assay with SF-295 CNS, 109%; in the assay on SF-539 CNS it was 102%. Moreover, the growth in the assay on UACC-257 melanoma was 98.8%; in the assay on M14 melanoma, 113%.

For the molecule `CC(=O)O.CC(=O)O.O.[Fe]`, the growth in the assay on NCI-H23 lung was 106%; with NCI-H226 lung it was 101%; in the assay with NCI-H322M lung, 111%; with HOP-62 NSCLC it was 103%; with NCI-H460 lung it was 107%; in the assay with HOP-92 NSCLC, 99.8%. Moreover, the growth was 90% in the assay with NCI-H522 lung; 99.1% in the assay with A549/ATCC NSCLC; 112% in the assay with 786-0 renal; 101% in the assay with COLO 205 colon; 105% in the assay with DU-145 prostate; 139% in the assay on K-562 leukemia. Besides, the growth in the assay with MALME-3M melanoma was 91.5%; in the assay with MDA-MB-231 breast, 99.2%; in the assay on RXF 393 renal, 110%; in the assay on SF-268 CNS, 95.1%; in the assay with SF-295 CNS, 127%; with SF-539 CNS, 103%. In addition, the results for the growth in the assay on UACC-257 melanoma and in the assay on M14 melanoma were 103% and 106%, respectively.

In the case of `CC(C)CCNCC(C)(C)O`, the growth in the assay on NCI-H23 lung is 101%; in the assay on NCI-H226 lung it was 111%; with NCI-H322M lung it was 106%; with HOP-62 NSCLC, 95.5%; in the assay with NCI-H460 lung, 114%; with HOP-92 NSCLC it was 96.6%. Further, the growth is 98.7% with NCI-H522 lung; 105% with A549/ATCC NSCLC; 111% in the assay on 786-0 renal; 118% in the assay with COLO 205 colon; 118% in the assay on DU-145 prostate; 109% in the assay with K-562 leukemia. The growth in the assay on MALME-3M melanoma was 121%; in the assay on MDA-MB-231 breast it was 116%; in the assay with RXF 393 renal, 117%; with SF-268 CNS, 106%; in the assay with SF-295 CNS, 111%; with SF-539 CNS, 101%. For the same molecule, the growth in the assay with UACC-257 melanoma is 102%; in the assay on M14 melanoma, 110%.

For `CCC(Br)(CC)C(=O)c1ccc(OCC(=O)O)c(Cl)c1Cl`, the growth in the assay with NCI-H23 lung was 103%; in the assay with NCI-H226 lung, 87.4%; in the assay with NCI-H322M lung, 112%; in the assay with HOP-62 NSCLC, 119%; in the assay with NCI-H460 lung, 96%; in the assay with HOP-92 NSCLC, 102%. Besides, the growth in the assay with NCI-H522 lung is 82.1%; with A549/ATCC NSCLC, 91.5%; with 786-0 renal, 117%; in the assay with COLO 205 colon it was 108%; with DU-145 prostate, 114%; in the assay on K-562 leukemia, 114%. Besides, the growth is 107% with MALME-3M melanoma; 107% in the assay on MDA-MB-231 breast; 88.8% in the assay with RXF 393 renal; 100% in the assay with SF-268 CNS; 81.6% in the assay with SF-295 CNS; 96.9% with SF-539 CNS. Also, the results for the growth in the assay on UACC-257 melanoma and with M14 melanoma were 124% and 116%, respectively.

Consider `COc1ccc2c(c1)C(C)Cc1c(ncnc1-n1cnc3ccccc31)N2C` (stereo not given), for which the growth with NCI-H23 lung was 32.3%; with NCI-H226 lung, 41.5%; with NCI-H322M lung, 54.9%; in the assay with HOP-62 NSCLC it was 24.1%; in the assay on NCI-H460 lung, 11.8%; in the assay with HOP-92 NSCLC it was 45.1%. In addition, the growth in the assay on NCI-H522 lung is -18.9% (active); in the assay with A549/ATCC NSCLC it was 21.4%; in the assay with 786-0 renal, 29%; in the assay with COLO 205 colon, -28.7% (active); with DU-145 prostate, 23.7%; in the assay on K-562 leukemia, 14.2%. The growth in the assay on MALME-3M melanoma is 92.3%; with MDA-MB-231 breast it was 12.9%; in the assay with RXF 393 renal it was 12.8%; in the assay with SF-268 CNS, 37.4%; in the assay on SF-295 CNS, 13.6%; with SF-539 CNS, 4.91% (active). The growth in the assay with UACC-257 melanoma was 67.2%; in the assay with M14 melanoma, 18.3%.

For the molecule `CCN(CC)CCSC(=O)C(O)(c1ccccc1)C1CCCC1` (stereo not given), the growth in the assay with NCI-H23 lung was 99.4%; with NCI-H226 lung, 93.1%; with NCI-H322M lung it was 118%; in the assay on HOP-62 NSCLC, 111%; with NCI-H460 lung, 115%; in the assay on HOP-92 NSCLC, 77%. Besides, the growth with NCI-H522 lung is 86.7%; with A549/ATCC NSCLC it was 85.2%; in the assay on 786-0 renal, 169%; with COLO 205 colon, 144%; in the assay with DU-145 prostate, 95.6%; in the assay with K-562 leukemia it was 96.4%. For the same molecule, the growth in the assay on MALME-3M melanoma was 116%; in the assay on MDA-MB-231 breast it was 97.9%; in the assay with RXF 393 renal it was 82.1%; in the assay with SF-268 CNS, 91.3%; in the assay on SF-295 CNS, 113%; in the assay on SF-539 CNS, 110%. In addition, the growth in the assay on UACC-257 melanoma was 83.2%; in the assay with M14 melanoma, 128%.

For the molecule `N#CC1C(=O)NC(c2ccccc2[N+](=O)[O-])c2sc3c(F)cccc3c21` (stereo not given), the growth in the assay on NCI-H23 lung was 68.9%; in the assay on NCI-H226 lung, -14.9% (active); with NCI-H322M lung it was 67.2%; in the assay with HOP-62 NSCLC it was 33.8%; in the assay with NCI-H460 lung, 2.01% (active); with HOP-92 NSCLC, 82.7%. For the same molecule, the growth in the assay on NCI-H522 lung is 88.6%; in the assay with A549/ATCC NSCLC, 47.2%; in the assay on 786-0 renal it was 90%; with COLO 205 colon it was 70.1%; in the assay on DU-145 prostate it was 89.9%; in the assay on K-562 leukemia, 35.9%. In addition, the growth in the assay on MALME-3M melanoma was 74.7%; with MDA-MB-231 breast, 75.6%; in the assay with RXF 393 renal it was 69.9%; in the assay on SF-268 CNS, 86.7%; in the assay with SF-295 CNS, 20.8%; with SF-539 CNS, 85.7%. Further, the growth was -37.3% (active) in the assay on UACC-257 melanoma and 92.7% in the assay with M14 melanoma.
